Columns and labels:
Test in all cases: log2 ratio of Biotin-Ahx-Ub-VS probe labelling (fragment/DMSO); higher = less target engagement (more negative = stronger competition), active = hit call of the paper (q ≤ 0.05, log2 ratio ≤ -1)
Details in all cases: compound concentration: 200 uM; treatment time: 3 h
[1] = molecular target: T1, USP42 (UniProt Q9H9J4)
T1 sequence (whole entry): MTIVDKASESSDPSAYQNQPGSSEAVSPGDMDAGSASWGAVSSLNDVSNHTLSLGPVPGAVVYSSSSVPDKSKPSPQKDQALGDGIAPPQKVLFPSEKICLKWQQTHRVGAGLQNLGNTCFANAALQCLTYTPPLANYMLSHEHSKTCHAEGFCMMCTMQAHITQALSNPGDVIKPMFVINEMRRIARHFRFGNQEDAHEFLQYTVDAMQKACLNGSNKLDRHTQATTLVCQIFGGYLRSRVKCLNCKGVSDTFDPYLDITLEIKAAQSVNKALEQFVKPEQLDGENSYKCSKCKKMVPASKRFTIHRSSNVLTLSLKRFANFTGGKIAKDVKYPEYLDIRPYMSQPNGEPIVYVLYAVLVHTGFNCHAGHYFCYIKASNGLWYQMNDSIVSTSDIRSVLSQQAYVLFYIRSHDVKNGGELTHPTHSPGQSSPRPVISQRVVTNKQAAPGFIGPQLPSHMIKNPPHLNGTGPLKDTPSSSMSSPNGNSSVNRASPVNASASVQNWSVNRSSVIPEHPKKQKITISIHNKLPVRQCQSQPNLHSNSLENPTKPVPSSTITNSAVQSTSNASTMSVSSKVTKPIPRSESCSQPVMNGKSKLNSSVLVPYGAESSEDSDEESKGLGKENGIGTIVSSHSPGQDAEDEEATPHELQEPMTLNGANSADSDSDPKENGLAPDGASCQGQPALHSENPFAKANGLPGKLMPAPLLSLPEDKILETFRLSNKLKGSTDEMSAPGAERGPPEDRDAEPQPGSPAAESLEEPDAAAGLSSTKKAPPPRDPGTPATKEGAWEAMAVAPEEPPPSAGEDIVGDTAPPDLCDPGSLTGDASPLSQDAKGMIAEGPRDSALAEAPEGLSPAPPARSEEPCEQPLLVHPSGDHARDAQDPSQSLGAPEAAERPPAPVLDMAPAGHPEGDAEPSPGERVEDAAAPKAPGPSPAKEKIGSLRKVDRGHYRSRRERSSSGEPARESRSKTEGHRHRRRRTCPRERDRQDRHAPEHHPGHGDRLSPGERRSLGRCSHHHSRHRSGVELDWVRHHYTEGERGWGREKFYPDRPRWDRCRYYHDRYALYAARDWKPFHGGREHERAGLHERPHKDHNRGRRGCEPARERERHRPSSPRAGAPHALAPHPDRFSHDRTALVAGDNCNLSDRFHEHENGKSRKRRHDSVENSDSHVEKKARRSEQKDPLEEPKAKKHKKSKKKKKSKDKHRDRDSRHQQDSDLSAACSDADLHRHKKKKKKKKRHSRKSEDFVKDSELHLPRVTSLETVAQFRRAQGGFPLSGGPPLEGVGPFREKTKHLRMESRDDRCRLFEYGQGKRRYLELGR
Method in brief: (§1)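 Labelled DUBs from HEK293T lysate were NeutrAvidin-enriched, digested with LysC and trypsin, and run by diaPASEF LC-MS/MS. Before that, each 495 µg sample in Tris/CHAPS/IGEPAL buffer with protease inhibitors was treated in triplicate with fragment at 200 µM or vehicle for 3 h, then with Biotin-Ahx-Ub-VS at 0.5 µM final for 1 h. Values are average log2 ratios of fragment over vehicle by unpaired t-test, based on global-median-normalised Spectronaut label-free quantities from proteins with ≥2 unique peptides.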

[2] = molecular target: USP46 (UniProt P62068)
Sequence of USP46 (P62068 whole entry): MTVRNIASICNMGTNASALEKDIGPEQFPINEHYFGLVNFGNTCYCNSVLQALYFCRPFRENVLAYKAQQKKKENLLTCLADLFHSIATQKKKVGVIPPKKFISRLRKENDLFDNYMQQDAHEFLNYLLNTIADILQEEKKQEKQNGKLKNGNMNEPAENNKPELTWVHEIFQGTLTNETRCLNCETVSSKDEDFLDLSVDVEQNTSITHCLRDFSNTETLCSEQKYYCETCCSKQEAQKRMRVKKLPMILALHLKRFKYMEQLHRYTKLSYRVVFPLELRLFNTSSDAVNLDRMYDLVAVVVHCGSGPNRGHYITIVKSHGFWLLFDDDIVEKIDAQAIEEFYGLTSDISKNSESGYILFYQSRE
Method in brief: as §1

[3] = molecular target: T2, USP47 (UniProt Q96K76)
T2 sequence (whole entry): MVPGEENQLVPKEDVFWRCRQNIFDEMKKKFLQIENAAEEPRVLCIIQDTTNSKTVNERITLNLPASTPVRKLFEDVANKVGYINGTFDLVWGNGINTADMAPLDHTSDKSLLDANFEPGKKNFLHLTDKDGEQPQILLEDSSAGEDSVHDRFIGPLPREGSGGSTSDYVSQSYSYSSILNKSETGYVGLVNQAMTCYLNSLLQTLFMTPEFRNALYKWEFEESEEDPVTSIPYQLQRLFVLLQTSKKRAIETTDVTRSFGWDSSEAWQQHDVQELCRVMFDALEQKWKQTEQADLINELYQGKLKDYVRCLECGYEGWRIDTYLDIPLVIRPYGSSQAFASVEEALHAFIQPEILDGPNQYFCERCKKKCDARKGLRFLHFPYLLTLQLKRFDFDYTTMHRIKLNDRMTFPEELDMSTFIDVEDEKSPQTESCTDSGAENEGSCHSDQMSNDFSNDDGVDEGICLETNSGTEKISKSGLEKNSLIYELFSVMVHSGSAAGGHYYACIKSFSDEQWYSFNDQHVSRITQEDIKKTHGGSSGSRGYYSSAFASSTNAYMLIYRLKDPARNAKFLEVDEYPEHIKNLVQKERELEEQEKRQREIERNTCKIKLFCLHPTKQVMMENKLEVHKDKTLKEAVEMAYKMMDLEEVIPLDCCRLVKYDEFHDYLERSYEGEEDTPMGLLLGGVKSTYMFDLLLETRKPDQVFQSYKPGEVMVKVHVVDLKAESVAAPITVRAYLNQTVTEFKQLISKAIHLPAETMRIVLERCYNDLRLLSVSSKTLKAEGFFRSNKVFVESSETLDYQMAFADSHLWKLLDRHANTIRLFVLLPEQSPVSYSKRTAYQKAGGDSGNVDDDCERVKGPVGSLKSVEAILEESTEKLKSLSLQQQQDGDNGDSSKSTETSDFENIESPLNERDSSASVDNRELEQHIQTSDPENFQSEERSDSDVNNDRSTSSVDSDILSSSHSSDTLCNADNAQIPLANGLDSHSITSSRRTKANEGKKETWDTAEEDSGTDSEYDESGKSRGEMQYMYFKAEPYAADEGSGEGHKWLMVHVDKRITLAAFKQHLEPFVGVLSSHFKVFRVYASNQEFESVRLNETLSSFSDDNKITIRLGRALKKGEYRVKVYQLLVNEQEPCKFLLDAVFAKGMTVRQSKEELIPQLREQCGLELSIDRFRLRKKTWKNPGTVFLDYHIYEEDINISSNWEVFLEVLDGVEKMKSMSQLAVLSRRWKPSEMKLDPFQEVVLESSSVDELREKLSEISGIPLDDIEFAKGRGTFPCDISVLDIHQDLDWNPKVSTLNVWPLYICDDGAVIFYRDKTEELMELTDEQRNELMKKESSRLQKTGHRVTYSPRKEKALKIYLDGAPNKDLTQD
Method in brief: as §1

[4] = molecular target: T3, USP48 (UniProt Q86UV5)
T3 sequence (whole entry): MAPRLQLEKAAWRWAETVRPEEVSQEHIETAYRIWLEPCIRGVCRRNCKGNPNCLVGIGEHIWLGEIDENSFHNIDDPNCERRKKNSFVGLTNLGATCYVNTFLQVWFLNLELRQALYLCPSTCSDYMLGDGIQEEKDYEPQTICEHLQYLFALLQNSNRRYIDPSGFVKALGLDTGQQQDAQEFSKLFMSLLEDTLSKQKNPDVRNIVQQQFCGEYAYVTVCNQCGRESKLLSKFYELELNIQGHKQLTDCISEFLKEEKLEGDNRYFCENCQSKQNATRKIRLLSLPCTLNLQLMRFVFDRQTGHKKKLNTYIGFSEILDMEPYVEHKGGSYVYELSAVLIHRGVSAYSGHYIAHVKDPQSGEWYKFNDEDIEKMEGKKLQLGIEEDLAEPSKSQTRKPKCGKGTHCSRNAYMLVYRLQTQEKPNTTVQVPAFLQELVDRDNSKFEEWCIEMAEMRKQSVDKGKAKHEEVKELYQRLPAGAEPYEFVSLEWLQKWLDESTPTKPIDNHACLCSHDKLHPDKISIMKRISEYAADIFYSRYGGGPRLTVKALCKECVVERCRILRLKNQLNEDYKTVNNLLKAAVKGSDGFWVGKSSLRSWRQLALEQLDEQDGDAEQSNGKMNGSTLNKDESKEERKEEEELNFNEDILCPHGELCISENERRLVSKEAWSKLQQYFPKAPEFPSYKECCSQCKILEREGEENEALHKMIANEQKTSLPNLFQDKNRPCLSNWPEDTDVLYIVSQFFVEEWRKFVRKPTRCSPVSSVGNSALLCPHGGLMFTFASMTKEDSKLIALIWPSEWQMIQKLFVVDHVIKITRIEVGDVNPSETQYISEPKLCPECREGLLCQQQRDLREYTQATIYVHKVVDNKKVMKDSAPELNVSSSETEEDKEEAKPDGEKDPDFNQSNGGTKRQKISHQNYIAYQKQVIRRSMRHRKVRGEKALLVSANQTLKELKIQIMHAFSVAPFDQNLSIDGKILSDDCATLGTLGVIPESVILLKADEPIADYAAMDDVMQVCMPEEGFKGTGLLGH
Method in brief: as §1

[5] = molecular target: T4, USP5 (UniProt P45974)
T4 sequence (whole entry): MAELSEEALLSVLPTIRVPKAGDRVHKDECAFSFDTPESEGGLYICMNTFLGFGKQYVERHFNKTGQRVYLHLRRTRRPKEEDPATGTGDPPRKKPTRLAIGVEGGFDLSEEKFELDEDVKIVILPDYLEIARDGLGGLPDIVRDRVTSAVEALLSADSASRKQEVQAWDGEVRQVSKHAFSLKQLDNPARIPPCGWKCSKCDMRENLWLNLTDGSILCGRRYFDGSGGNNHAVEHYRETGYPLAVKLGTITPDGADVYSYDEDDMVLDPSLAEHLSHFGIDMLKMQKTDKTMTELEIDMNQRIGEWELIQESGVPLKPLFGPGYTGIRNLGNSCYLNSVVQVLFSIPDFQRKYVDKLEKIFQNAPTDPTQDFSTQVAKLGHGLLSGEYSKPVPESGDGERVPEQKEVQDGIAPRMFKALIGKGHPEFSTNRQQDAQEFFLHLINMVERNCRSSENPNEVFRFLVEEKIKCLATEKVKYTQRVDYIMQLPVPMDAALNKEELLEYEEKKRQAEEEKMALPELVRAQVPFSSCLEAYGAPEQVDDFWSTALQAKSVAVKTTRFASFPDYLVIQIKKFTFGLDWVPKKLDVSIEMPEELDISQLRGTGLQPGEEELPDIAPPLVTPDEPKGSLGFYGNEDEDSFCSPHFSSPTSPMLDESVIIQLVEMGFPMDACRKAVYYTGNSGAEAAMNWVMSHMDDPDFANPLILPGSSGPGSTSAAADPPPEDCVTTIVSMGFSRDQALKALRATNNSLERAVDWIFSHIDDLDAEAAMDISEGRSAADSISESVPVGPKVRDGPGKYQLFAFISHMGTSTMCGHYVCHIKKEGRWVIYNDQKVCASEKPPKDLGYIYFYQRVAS
Method in brief: as §1

[6] = molecular target: USP54 (UniProt Q70EL1)
Sequence of USP54 (Q70EL1 whole entry): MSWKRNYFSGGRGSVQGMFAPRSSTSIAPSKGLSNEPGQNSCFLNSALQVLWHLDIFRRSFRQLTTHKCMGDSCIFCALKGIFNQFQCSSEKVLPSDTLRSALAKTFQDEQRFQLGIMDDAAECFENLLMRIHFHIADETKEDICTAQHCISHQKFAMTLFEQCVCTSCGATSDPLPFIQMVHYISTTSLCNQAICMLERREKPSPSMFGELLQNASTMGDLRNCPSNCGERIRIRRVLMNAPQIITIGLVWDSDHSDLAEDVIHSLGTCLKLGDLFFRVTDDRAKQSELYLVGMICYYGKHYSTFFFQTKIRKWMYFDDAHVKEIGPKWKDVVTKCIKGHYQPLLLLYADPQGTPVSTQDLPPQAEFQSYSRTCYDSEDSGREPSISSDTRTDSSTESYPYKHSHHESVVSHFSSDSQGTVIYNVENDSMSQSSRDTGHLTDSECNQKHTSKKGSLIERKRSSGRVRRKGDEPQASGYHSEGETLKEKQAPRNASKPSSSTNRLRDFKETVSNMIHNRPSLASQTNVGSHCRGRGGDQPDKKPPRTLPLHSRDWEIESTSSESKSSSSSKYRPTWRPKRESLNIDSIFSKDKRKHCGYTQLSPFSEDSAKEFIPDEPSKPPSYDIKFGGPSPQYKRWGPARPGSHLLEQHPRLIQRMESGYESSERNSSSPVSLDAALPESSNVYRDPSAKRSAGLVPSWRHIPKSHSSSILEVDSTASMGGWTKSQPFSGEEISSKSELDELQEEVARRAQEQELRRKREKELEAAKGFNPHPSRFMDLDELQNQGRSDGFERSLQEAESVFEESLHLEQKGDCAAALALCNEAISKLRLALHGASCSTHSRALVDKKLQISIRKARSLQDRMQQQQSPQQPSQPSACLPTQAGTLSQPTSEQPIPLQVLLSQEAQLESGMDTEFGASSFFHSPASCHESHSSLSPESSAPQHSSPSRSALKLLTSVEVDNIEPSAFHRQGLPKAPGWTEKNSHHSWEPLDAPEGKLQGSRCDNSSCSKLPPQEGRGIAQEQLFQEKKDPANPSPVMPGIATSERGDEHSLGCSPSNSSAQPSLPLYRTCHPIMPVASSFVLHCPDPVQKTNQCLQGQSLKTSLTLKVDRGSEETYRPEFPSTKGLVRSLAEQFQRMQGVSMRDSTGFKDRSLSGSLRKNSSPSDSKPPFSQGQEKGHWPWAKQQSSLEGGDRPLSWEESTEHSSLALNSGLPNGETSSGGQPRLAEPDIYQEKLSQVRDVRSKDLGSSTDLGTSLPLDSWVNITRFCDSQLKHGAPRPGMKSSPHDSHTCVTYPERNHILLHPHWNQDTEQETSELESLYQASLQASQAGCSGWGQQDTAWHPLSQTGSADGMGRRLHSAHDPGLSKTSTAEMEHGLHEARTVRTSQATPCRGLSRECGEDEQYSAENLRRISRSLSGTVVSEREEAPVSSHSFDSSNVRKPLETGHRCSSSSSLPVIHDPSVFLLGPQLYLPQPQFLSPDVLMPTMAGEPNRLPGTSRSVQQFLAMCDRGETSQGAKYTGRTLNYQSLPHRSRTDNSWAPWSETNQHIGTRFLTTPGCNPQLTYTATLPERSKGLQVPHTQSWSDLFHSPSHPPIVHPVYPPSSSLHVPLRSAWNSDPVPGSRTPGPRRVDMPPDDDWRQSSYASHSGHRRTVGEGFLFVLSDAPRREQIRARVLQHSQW
Method in brief: as §1

[7] = molecular target: USP7 (UniProt Q93009)
Method in brief: as §1

[8] = molecular target: T5, USP8 (UniProt P40818)
T5 sequence (whole entry): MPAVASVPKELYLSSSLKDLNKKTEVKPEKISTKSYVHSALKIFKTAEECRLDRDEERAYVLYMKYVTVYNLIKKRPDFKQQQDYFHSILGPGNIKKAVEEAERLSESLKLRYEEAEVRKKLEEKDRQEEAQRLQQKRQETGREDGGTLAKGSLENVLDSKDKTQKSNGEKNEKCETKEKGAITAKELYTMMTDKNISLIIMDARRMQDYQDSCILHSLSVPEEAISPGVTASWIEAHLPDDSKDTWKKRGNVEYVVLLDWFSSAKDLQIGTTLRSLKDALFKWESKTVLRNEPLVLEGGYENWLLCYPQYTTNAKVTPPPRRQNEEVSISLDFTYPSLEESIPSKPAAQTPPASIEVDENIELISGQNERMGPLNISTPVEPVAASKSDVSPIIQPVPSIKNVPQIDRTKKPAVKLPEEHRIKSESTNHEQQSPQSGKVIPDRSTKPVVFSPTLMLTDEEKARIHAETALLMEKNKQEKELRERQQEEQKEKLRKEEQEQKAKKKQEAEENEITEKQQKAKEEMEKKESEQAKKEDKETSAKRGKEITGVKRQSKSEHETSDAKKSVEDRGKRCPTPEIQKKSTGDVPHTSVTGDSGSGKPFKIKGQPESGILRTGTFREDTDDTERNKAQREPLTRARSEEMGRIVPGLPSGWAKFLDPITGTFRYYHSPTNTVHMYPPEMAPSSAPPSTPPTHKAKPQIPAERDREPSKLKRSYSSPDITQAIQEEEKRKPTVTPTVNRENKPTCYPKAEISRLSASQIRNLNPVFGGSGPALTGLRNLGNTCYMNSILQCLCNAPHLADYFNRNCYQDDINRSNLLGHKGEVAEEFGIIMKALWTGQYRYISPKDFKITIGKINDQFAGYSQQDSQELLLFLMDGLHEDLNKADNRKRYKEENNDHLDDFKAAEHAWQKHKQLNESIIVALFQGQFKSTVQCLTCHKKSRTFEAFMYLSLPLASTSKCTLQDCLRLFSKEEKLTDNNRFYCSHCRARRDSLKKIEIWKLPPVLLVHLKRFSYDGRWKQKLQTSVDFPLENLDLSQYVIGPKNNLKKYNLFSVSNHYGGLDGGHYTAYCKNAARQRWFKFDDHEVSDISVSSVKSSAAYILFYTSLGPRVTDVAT
Method in brief: as §1

[9] = molecular target: USP9X (UniProt Q93008)
Sequence of USP9X (Q93008 whole entry): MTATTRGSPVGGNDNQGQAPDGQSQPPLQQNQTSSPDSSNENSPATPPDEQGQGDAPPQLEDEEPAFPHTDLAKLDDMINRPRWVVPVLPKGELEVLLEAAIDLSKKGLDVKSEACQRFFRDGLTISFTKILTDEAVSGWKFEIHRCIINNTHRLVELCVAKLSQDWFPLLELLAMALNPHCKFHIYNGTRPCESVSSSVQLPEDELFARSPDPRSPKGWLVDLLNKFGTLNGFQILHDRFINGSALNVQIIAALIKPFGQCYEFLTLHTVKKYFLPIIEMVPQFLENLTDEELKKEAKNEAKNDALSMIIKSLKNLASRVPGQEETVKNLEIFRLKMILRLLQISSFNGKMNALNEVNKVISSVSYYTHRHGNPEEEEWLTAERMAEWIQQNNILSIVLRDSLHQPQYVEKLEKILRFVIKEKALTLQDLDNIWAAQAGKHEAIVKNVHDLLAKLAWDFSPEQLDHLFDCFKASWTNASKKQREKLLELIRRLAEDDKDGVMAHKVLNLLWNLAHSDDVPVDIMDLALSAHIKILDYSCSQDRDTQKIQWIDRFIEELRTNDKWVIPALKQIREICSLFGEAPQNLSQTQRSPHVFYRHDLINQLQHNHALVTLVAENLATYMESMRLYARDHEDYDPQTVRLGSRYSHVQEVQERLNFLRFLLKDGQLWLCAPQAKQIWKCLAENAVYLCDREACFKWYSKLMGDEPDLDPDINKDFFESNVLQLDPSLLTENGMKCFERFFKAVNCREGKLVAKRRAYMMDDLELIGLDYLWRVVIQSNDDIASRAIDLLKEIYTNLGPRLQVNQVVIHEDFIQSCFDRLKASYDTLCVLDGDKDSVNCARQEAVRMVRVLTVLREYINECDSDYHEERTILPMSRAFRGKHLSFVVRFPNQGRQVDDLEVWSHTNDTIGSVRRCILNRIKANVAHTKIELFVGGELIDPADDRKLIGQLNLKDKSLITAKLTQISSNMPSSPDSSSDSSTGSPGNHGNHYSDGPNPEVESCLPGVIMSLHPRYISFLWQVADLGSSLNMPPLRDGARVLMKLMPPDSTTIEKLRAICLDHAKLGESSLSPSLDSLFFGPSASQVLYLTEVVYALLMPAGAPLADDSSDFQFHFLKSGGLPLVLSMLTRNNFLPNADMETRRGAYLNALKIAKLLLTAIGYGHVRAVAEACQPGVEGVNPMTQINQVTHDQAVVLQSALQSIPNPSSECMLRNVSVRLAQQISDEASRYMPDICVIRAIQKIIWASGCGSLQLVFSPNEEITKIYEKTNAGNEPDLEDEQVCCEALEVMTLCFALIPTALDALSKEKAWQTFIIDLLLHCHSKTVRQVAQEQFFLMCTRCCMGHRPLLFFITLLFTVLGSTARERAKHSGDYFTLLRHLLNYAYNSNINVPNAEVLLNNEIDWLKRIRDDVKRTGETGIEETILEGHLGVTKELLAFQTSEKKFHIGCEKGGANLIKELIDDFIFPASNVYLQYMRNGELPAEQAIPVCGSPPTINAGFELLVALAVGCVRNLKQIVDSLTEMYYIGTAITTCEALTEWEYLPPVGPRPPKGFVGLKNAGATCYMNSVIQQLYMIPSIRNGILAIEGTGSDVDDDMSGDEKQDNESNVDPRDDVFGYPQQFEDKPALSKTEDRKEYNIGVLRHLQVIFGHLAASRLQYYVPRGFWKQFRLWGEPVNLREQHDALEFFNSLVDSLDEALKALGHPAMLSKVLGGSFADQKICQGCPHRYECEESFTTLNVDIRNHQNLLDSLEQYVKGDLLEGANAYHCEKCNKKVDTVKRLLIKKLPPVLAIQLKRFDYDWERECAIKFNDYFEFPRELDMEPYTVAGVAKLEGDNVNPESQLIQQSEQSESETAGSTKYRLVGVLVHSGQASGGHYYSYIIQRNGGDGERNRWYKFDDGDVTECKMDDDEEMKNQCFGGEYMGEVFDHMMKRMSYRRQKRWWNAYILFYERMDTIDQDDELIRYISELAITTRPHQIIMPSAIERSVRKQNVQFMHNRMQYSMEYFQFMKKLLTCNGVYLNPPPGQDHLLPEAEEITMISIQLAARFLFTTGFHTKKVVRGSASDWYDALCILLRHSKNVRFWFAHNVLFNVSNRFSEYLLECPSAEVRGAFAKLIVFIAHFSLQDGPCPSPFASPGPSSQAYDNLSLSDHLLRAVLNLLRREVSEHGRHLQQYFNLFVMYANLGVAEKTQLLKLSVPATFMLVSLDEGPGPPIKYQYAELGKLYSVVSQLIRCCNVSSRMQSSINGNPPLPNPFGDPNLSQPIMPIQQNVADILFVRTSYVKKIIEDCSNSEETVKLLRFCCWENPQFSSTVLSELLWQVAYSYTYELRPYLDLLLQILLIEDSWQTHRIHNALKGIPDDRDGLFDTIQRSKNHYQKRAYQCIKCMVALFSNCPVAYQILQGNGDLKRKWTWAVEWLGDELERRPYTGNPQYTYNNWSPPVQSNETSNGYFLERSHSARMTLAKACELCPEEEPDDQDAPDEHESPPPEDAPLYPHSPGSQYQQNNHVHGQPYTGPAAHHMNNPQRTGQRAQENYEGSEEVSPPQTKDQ
Method in brief: as §1

[10] = molecular target: UniProt O00487
Sequence of UniProt O00487 (O00487 whole entry): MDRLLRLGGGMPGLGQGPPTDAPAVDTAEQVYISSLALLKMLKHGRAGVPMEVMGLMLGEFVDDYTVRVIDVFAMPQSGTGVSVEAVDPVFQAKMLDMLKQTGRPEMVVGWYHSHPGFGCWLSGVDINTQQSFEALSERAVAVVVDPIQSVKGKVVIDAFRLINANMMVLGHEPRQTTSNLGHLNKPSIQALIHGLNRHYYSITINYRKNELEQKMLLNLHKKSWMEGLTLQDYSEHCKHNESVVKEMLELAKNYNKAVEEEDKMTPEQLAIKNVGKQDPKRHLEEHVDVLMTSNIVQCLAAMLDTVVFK
Method in brief: as §1

Measured: log2 ratio of Biotin-Ahx-Ub-VS probe labelling

O=C(CCl)Nc1cccc(NC(=O)c2ccccc2)c1
inactive: [1] 0.808 | [2] 0.291 | [3] -0.303 | [4] -0.0133 | [5] 0.0977 | [6] -0.543 | [7] 0.0734 | [8] 0.244 | [9] 0.246 | [10] 0.00956
